The full list was thinned out, with hits kept by preference.
mHTT-CaM PPI inh = mutant huntingtin-calmodulin interaction inhibitors – biochemical, AlphaScreen, primary screen; P42858; AlphaScreen His-mHTT/GST-CaM binding, luminescence; inhibition, % at 15 µM; 190,000 tested, 3.6% active; AID 1671202, 2021;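 note: 0% = both proteins with DMSO and 100% = one protein alone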
Pf apPOL inh = Pf-apPOL inhibitors, biochemical, fluorescence | Plasmodium falciparum apicoplast DNA polymerase (apPOL) | Recombinant Pf-apPOL, molecular beacon fluorescence, 1.5 h | inhibition, % at 10 µM | 210,000 tested, 0.25% active
Active calls of the source: *; . = no result shown; ! = not confirmed by another sample. Cut-off read from the data, not from the text of the source: active = inhibition above about 50%; inactive = the rest.

SMILES | mHTT-CaM PPI inh | Pf apPOL inh
Cc1ccc(C)c(CN2C(=O)NC3(CCN(C(=O)Cc4ccccc4Cl)CC3)C2=O)c1 | 7 | 0
Cc1nc(-c2cccnc2)nc2c1CCC(=O)N2Cc1ccccn1 | 2 | -12
COc1ccc(C)cc1NC(=O)CN1CCCN(Cc2cc(C)ccc2C)S1(=O)=O | 17 | -8
Cc1ccc(Cl)cc1N1CCN(C(=O)C2(S(=O)(=O)c3ccc(Cl)cc3)CC2)CC1 | 92* | 1
O=C(CN1CCOCC1)N1N=C(c2ccccc2Cl)CC1c1ccccc1Cl (stereo unspecified) | 100* | -3
CN1CCOc2ccc(NC(=O)c3ccc4ncsc4c3)cc2C1=O | -14 | -7
COc1ccc(NC(=O)C2CCC(Cn3c(=O)[nH]c4ccsc4c3=O)CC2)cc1Cl (stereo unspecified) | 5 | -7
COCCNC(=O)N1CCC2(CC1)Nc1cc(F)ccc1-n1cccc12 | 36 | 6
O=C(Nc1cccc(F)c1)C1CCCN(C(=O)c2ccccc2F)C1 (stereo unspecified) | 30 | -8
COc1cc(C(=O)Nc2ccc(S(=O)(=O)Nc3nccnc3OC)cc2)cc(OC)c1OC | -5 | -2
CNC(=O)N1CCC2(CC1)Nc1cc(F)ccc1-n1cccc12 | 36 | 4
O=c1cc(N2CCOCC2)[nH]n1-c1ccc([N+](=O)[O-])cc1 | 37 | 7
Cc1ccc(N2CCC(NC(=O)c3ccsc3)C2=O)cc1C (stereo unspecified) | -2 | 0
Cc1ccccc1-c1csc2c(=O)n(CC#N)cnc12 | -13 | -2
COc1cc(/C=C2/SC(c3ccc(C)cc3)=NC2=O)ccc1O | 53* | 1
O=C1c2ccccc2C(=O)c2c(NC3CCCCC3)ccc(NC3CCCCC3)c21 | . | -2
COc1ccc(CNC(=O)C2(C)Oc3cccnc3N(C(C)C)C2=O)cc1OC (stereo unspecified) | -3 | -1
O=C1OCCN1C(=O)[C@H]1[C@H](c2ccccc2)C(c2ccccc2)=NN1c1ccccc1 | -54 | 2
O=C(NCc1cccnc1)c1cccc(CN2C(=O)C3CCCN3C(=O)c3ccccc32)c1 (stereo unspecified) | -6 | -5
Cc1cc(C)cc(N2C(=O)CCC2(C)C(=O)NC2CCCC2)c1 (stereo unspecified) | -5 | 0
O=C(CC1(O)C(=O)Nc2ccc(Cl)cc21)c1ccc2c(c1)OCCO2 (stereo unspecified) | 0 | -4
ClC(Cl)(Cl)CCCCn1nnc2ccccc21 | 100* | -2
CC(=O)N(Cc1ccc2c(c1)CN(C(=O)C(C)(C)C)CCO2)c1ccc(C)cc1 | 73* | -7
O=C(COc1ccccc1[N+](=O)[O-])Nc1ccc(N2CCCC2)cc1 | 34 | 54*
Cc1ccnc(N2CCC(C(=O)N3CCN(c4cccc(C)c4C)CC3)CC2)n1 | -1 | 1
SMILES | mHTT-CaM PPI inh | Pf apPOL inh
COc1ccc(C(=O)Nc2nnc(C3CC(=O)N(c4ccccc4)C3)o2)cc1 (stereo unspecified) | 7 | -3
CCOC(=O)c1cc(C(C)=NNc2cc(C(F)(F)F)cc(C(F)(F)F)c2)on1 | . | 2
COc1ccccc1[C@H]1C(c2cccc(C)c2)=NN(c2ccccc2)[C@@H]1CO | 86* | -1
CC1=C(C(=O)Nc2ccc(Br)c(C)c2)C2(CCC(C)CC2)OC1=O (stereo unspecified) | 99* | 5
O=C(Nc1ccccc1)C1CCN(c2ccc3ccccc3c2)C1=O (stereo unspecified) | 3 | -3
COC(=O)C(C#N)=C(C#N)c1ccc(Br)o1 | . | 76*
O=C(CSc1nc(-c2ccccc2)c(-c2ccccc2)o1)N1CCOCC1 | 56*! | 10
O=[N+]([O-])c1ccc(N2CCSCC2)nc1 | 0 | 66*
O=C(CSc1cn(Cc2ccccc2Cl)c2ccccc12)N1CCOCC1 | 36 | -6
CCCC(=O)N1CCc2c(c(C(=O)NCc3ccccc3)nn2C)C1 | 0 | -9
CC(=O)N1CCc2ccccc2C1C(=O)NCc1cccnc1 (stereo unspecified) | -10 | -5
COc1ccccc1C(=O)Oc1cc(C)[nH]c(=O)c1[N+](=O)[O-] | 8 | -6
O=C(Nc1nc2c(s1)CN(C(=O)c1cc(-c3ccccc3)on1)CC2)C1CCCO1 (stereo unspecified) | 30 | -3
Cc1ccc2ccc(C(Nc3ccccn3)c3cccnc3)c(O)c2n1 (stereo unspecified) | 73* | -6
Oc1c(Cl)cc(Cl)cc1CNc1cccc(F)c1 | 96* | -2
COc1ccc(OC)c(C=C2Oc3c(ccc4c3CN(Cc3ccco3)CO4)C2=O)c1 | 16 | -8
Cn1c(N2CCC(C(=O)N3CCN(Cc4ccccc4)CC3)CC2)cc(=O)n(C)c1=O | 38 | 1
Cc1ccc(C)c(S(=O)(=O)N=C2C=CC(=O)C=C2)c1 | 51* | -4
CCCCN(CC)C(=O)c1ccc(OCC)cc1 | -8 | 10
CCN1CCN(c2ncc3c(n2)CCN(Cc2cccc(F)c2F)C3)CC1 | 32 | 5
COc1cc(SC)ccc1C(=O)n1nnc2ccccc21 | 91* | -8
COc1ccc(C2Nc3c(Cl)cccc3C3C=CCC32)cc1[N+](=O)[O-] (stereo unspecified) | 52* | -4
Cc1oc(C2CCN(C(=O)Nc3ccccc3F)CC2)nc1C(=O)N1CCOCC1 | -5 | 3
COc1cccc(-c2nnc(SCC(=O)NCc3cccnc3)n2-c2ccccc2)c1 | -6 | 2
Cc1ccc([C@H]2C[C@@H](O)[C@H](n3cc(C4CC4)nn3)CN2Cc2cccs2)cc1 | -4 | -1
SMILES | mHTT-CaM PPI inh | Pf apPOL inh
O=C(C1CCN(c2cnn(Cc3ccccc3)c(=O)c2)CC1)N1CCCCCC1 | 21 | -10
CCCC1N=C(c2cccc(OC)c2)CC(c2ccccc2O)N1 (stereo unspecified) | 45 | -5
CCc1ccc(C(c2ccc(CC)o2)c2cc3c(cc2[N+](=O)[O-])OCO3)o1 | 84* | -8
O=C(c1cccc(Cl)c1)N1N=C(C(F)(F)F)CC1(O)c1ccc(Cl)cc1 (stereo unspecified) | 76* | 12
COc1ccc(C(=O)N2CCN(c3cccc(Cl)c3)CC2)cc1 | 6 | -1
CCOc1ccc(NC(=O)C(C)Oc2ccccc2)cc1 (stereo unspecified) | -8 | 1
Fc1ccc(C2Oc3ccc(Cl)cc3C3CC(c4ccco4)=NN32)cc1F (stereo unspecified) | 82* | -17
COc1cc(/C=C/c2nc3ccccc3c(=O)n2-c2ccccc2[N+](=O)[O-])ccc1O | 50* | 5
O=C(CSc1nc2ccccc2[nH]1)c1ccc(Cl)c(Cl)c1 | 51* | -4
O=C1NN(c2ccc(Cl)c(Cl)c2)C(=O)/C1=C/c1cc2c(cc1[N+](=O)[O-])OCO2 | 75* | -3
CCOc1cc(C=O)cc(Br)c1OCc1ccc(C(=O)O)cc1 | 2 | -1
O=C(CSC1CCCC1)NCCn1nc(-c2ccco2)ccc1=O | 5 | -6
Cc1cccc(C2=NN(c3ccccc3)[C@@H](C(=O)N3CCOC3=O)[C@@H]2c2ccc([N+](=O)[O-])cc2)c1 | 54* | -4
